We go through 40 molecules from PubChem BioAssay (NCI).

Compounds without any hit were thinned out: in the full panel of roughly 79,000, 15% have a hit. Values without a mark were called inactive. The source made the active and inactive calls. Cut-off read from the data, not from the text of the source: active = growth inhibition above about 70%; inactive = the rest.

The nature of the assay: NCI Yeast Anticancer Drug Screen. Data for the cln2 rad14 strain (AID 165).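 Note: 0% = growth equal to vehicle treated cultures.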 The conditions noted are these: S. cerevisiae cln2 rad14 strain, at 50.0 µM, stronger effect = higher value. The essentials:
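Compounds are applied to the cln2 rad14 yeast strain, and growth is then compared with that of vehicle-treated cultures to give inhibition.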
Take `c1ccc(-c2c3ccccc3cc3c2ccc2ccccc23)cc1`: the growth inhibition is 9.25%. `CCCCCCC(C)(C)NC(N)=O`: the growth inhibition was 16.8%.

Consider `Cc1ncc(N)nc1C`, for which the growth inhibition is -35.5%. As for `CC(=O)OCc1ccc(C)cc1`, the growth inhibition is -32.8%. The same measure for `O=C(O)CCc1ccccc1CC(=O)O`: -10.1%; for `CC(=O)O[C@H]1C[C@]2(C)C(CCC3O[C@@]32C)[C@@]2(CC(c3ccoc3)OC2O)[C@@H]1C` (stereo not given in full): -10.1%; for `CC1=C(CC2C(=O)N(c3ccccc3)S(=O)(=O)NC2C)C(=O)N(c2ccccc2)S(=O)(=O)N1C` (stereo not given): -17.1%. The same measure for `O/N=C1/C(=C/c2ccc(F)cc2)CCCC1C(NO)c1ccc(F)cc1` (stereo not given): 3.35%; for `COC(=O)N/N=C/c1oc(-c2ccccc2)c(-c2ccccc2)c1[N+](=O)[O-]`: 20.8%; for `COc1ccc(C2C3=C(CC(C)(C)CC3=O)Oc3cc4c(cc32)OCO4)cc1` (stereo not given): -0.45%. On to `CN(C)NC(=O)Nc1cccc2ccccc12`, for which the growth inhibition was -22.4%. The same measure for `CC(C)(C)OC(=O)C1CCC/C1=N/Nc1ccc([N+](=O)[O-])cc1[N+](=O)[O-]` (stereo not given): 24.2%.

With `CC(C)CCCC(C)CCCl` (stereo not given), the growth inhibition is 1.95%. With `NC(=O)N/N=C(\Cc1nc2ccc(Cl)cc2[nH]c1=O)C(=O)Nc1ccc(Cl)cc1Cl`, the growth inhibition was -30.1%.

Consider `Cc1[nH]n(C(=N)N)c(=O)c1CCO`, for which the growth inhibition is -6.35%.

For `CC(=O)OCC1OC(n2cnc([N+](=O)[O-])c2Br)C(OC(C)=O)C1OC(C)=O` (stereo not given), the growth inhibition was 25.5%. The value for `CCCCCCCC(CC#N)(CCCCC)CCCCCC` (stereo not given) was -8.3%; that for `CCN(CC)CCNc1cc(C)nc(/N=C(\N)Nc2ccc(Cl)cc2)n1` was -14.8%; that for `O=C(O)c1cc2c([nH]1)-c1cccnc1C(=O)C2=O` was -18.8%. The value for `CC1c2ccccc2-c2ccccc2N1C(=O)c1cccc(C(=O)N2c3ccccc3-c3ccccc3C2C)n1` (stereo not given) was -1.9%; that for `O=C(O)C12CCCCC1CCCC2` (stereo not given) was 26.1%; that for `N#CC1(Cc2ccccc2[N+](=O)[O-])c2ccccc2C2C(N1C(=O)c1ccccc1)C2(Cl)Cl` (stereo not given) was -4.3%.

With `CCn1nnc2c(C(N)=O)ncn2c1=O`, the growth inhibition was 14.1%. For the molecule `O=C(/C=C/c1ccccc1)NCC(O)CO` (stereo not given), the growth inhibition was -0.3%. The value for `CN(C)CCCOc1nc2c(c(=O)n(C)c(=O)n2C)n1C` (tested in a mixture with another compound) was -9.35%; that for `COc1cc2cccc(N=Cc3cccc(OC)c3OC(C)C)c2cc1OC` was 16.1%; that for `O=C(Cc1ccccc1)NC(=O)Nc1ccccc1` was -0.15%. As for `COC(=O)c1cc(=O)c2ccc(Cl)cc2[nH]1`, the growth inhibition is -14.6%.

Consider `COc1ccc(SC(N(C)C)=[N+](C)C)cc1`, for which the growth inhibition was 11.4%. The same measure for `CCN(CC)CCNc1cc(OC)c(N)c2cccnc12`: -6.75%; for `Cc1cc(C)nc(NS(=O)(=O)c2ccc(NC(=O)c3cccc4c(Nc5ccc(S(=O)(=O)N=C(N)N)cc5)c5ccc(Cl)cc5nc34)cc2)n1`: 24.4%.

With `CN(N)c1cc(=O)n(C)c(=O)n1C`, the growth inhibition was -45.1%.

Regarding `C=C(Cl)CSC(C)(C)C`, the growth inhibition is -19.6%.

As for `CCCCc1ccc(Nc2nc(OC)c3ncn(C4CC(O)C(CO)O4)c3n2)cc1` (stereo not given), the growth inhibition was 57.8%. Regarding `c1ccc(CNCCCNCCCCNCCCNCc2ccccc2)cc1`, the growth inhibition is -10.3%. As for `OC1CCC(C2C3CCCCC3C3CCCCC3C2C2CCC(O)CC2)CC1` (stereo not given), the growth inhibition was 97.9% (active). The same measure for `CC(=O)Nc1ccc(S(=O)(=O)O)nc1`: 16.8%. The value for `CC1=C(C(=O)NCc2ccccc2)C(/C=C/c2ccccc2)C(C(=O)NCc2ccccc2)=C(C)N1` was -22.1%; that for `CCc1ccc(-c2c(-c3ccccc3)c(-c3ccccc3)c(-c3ccccc3)c(-c3ccccc3)c2-c2ccccc2)cc1` was 26.1%. The same measure for `O=C/C(=C1/C=Cc2cc([N+](=O)[O-])ccc2S1)c1ccccc1`: -14.8%.
